# Experimental data from ChEMBL document CHEMBL4513216, “Probing the Open Global Health Chemical Diversity Library for Multistage-Active Starting Points for Next-Generation Antimalarials” (ACS Infect Dis, 2020).
# The campaign covered roughly 68,000 compounds. About 2,700 (4%) showed an effect of 50% or more. The list comes from a sample in which strong results are over-represented; it also holds similar structures and randomly drawn compounds.
# Test system: Plasmodium berghei
# Test: Screen against P. berghei liver stage (PbLuc), transformed with Luciferase, at 2uM
# Format: functional, HepG2
# Settings: tested at 2 uM
row,Compound,INHIBITION
1,c1ccc(OC2COC3(CCN(CC4CC4)CC3)C2)nc1 (configuration not stated),-17.63%
2,COc1cccc(-c2n[nH]cc2C(=O)NC(C)c2n[nH]c(C)n2)c1 (configuration not stated),64.2%
3,c1ccc(CN2CCCC2Cn2cncn2)nc1 (configuration not stated),23.11%
4,c1ccc2oc(N3CCn4c(nnc4C4CC4)C3)nc2c1,-45.42%
5,c1cnc(-c2nn3c(CN4CCCCCC4)nnc3s2)cn1,55.73%
6,COc1ccc(OCCN(C)CCCn2cnc3c(N)ncnc32)cc1,36.29%
7,COCC(NC(=O)c1cc(NC(C)=O)ccc1Cl)c1ccnn1C (configuration not stated),21.97%
8,Cc1cc2ncc(C(C)NCc3cccnc3)c(C)n2n1 (configuration not stated),19.6%
9,CCc1noc(C(C)N(C)CC(=O)Nc2c(C)cccc2C)n1 (configuration not stated),32.81%
10,CC(C)(C)c1n[nH]cc1CNC1CCC(C(F)(F)F)CC1 (configuration not stated),64.92%
11,CC(C)N1CCC2(CCCN(C(=O)c3cncn3C)C2)CC1,51.36%
12,CC(=O)N1CCN(Cc2csc(-c3cnn(C)c3)n2)CC1,-6.3%
13,CCc1nnsc1C(=O)NCc1c(C)nn(CCOC)c1C,24.05%
14,CCN(C)C(=O)[C@H]1C[C@@](CC(C)C)(C(=O)OC)N(C)[C@H]1c1cccnc1,59.03%
15,Cn1cccc1C(=O)N1CCN(CC2CC2)c2ncccc2C1,8.13%
16,Cc1ccc(-c2cn[nH]c2C2CCCN(c3nccc(N)n3)C2)cc1 (configuration not stated),58%
17,COC1CCN(c2ccc(NC(=O)C3CC3)cc2C(F)(F)F)CC1,-1.71%
18,Cc1cnc(Nc2cccc(C3CCCN3Cc3cn(C)nc3C)n2)s1 (configuration not stated),-15.38%
19,Cc1ncnc2c1CCN(C(=O)c1ccncc1F)CC2,6.81%
20,CCNC(=O)NC(=O)CN1CCOC(c2cccc(Br)c2)C1 (configuration not stated),16.72%
21,CC(C)(C)Oc1ccc(CN)c(C(F)(F)F)c1,50.01%
22,CNc1cccc(C2CCCN(C(=O)c3ccn(C)n3)C2)n1 (configuration not stated),15.64%
23,CC(C)c1cccc(CSc2nnc(CN3CCCC3=O)o2)n1,-12.97%
24,CC(=O)Nc1ccc(C(=O)N(C)Cc2cccc(F)c2)s1,45.05%
25,CN(C(=O)Nc1nncs1)C1CCN(c2ccccc2Cl)C1=O (configuration not stated),2.06%
26,CCOc1ccc(CC(=O)Nc2cnccc2SCCCO)cc1,-15.31%

row,Compound,INHIBITION
1,CCN1CC2(CCC1=O)CCN(CCc1nccn1C)CC2,25.65%
2,CCOCC(O)CN1CCN(C(=O)c2ccccc2Cl)CC1 (configuration not stated),-45.23%
3,Cc1nnc(CN2CCOC(c3ccc(Cl)cc3)C2)o1 (configuration not stated),57.75%
4,Cc1cc2c(=O)n3c(nc2s1)CCN(C(=O)c1cnn(C)c1)CC3,-18.04%
5,Cc1cc(C)cc(C(=O)NCCCNc2ncccn2)c1,29.13%
6,CCCC(=O)N1CCC(O)(Cn2c(CC)nc3ccccc3c2=O)CC1,-64.2%
7,CC(=O)c1cccc(NC(=O)Cn2nc(-c3cccs3)oc2=O)c1,51.94%
8,COc1ccc(C2CCCN2S(=O)(=O)c2cc(F)ccc2F)cc1 (configuration not stated),7.24%
9,COCc1ccccc1NC(=O)[C@@H]1CCCN1C(=O)c1ccco1,1.86%
10,Cc1ccoc1C1=NNC(=CN2CCOC(Cn3cccn3)C2)O1 (configuration not stated),60.64%
11,O=c1c(=CS(=O)(=O)Nc2ccc(Cl)cc2)[nH]c(=O)n2cccc12,50.52%
12,COc1nc2c(cc1C(=O)N1C[C@H](N)C[C@H]1C(=O)NC(C)C)CCC2,43.8%
13,Cc1cc(N2CCCC2(C)c2nc(C)cc(C(=O)N(C)C)n2)ncn1 (configuration not stated),-27.61%
14,CC(CNC(=O)N1CCN(c2cnccn2)CC1)Cc1cccs1 (configuration not stated),17.75%
15,CCCc1ccc(OC23CCCN(CC2)C3)c(OC)c1 (configuration not stated),-21.37%
16,NC(=O)C(NC1CCN(CC2CCCCC2)CC1)c1ccccc1 (configuration not stated),15.27%
17,Cc1cc(C2CCCN2C(=O)CN2C(=O)OC(C)(C)C2=O)on1 (configuration not stated),40.83%
18,Cc1ccc(S(=O)(=O)NC(=O)CCC(F)(F)F)cc1N(C)C,3.39%
19,CC1N(C)C(=O)COC12CCN(C(=O)Cc1ccsc1)CC2 (configuration not stated),2.18%
20,CC(C)NC(=O)N1CCC2(CC1)C(=O)NCCN2Cc1ccccc1,5.69%
21,Cc1nn(C)c(Oc2ccc(Cl)cc2)c1CN1CC[C@H](CO)[C@@H](O)C1,43.44%
22,O=C(NCCCc1ccc(F)cc1)c1ccc(N2CCOCC2)cc1,-26.8%
23,COCCNC(=O)C1(Cc2ccccc2-c2ccncc2)CCOCC1,52.82%
24,COCCN1C[C@H]2[C@@H](C1)N(C(=O)COc1ccccc1)CC[C@H]2OC,-75.33%
25,Cn1c(C(F)(F)F)nn(CCNC(=O)Nc2ccccc2F)c1=O,37.87%
26,Cc1nc(N2CCCCC2)ncc1-c1cc(=O)[nH]c(N2CCCC2)n1,17.48%
